Reference: PubChem BioAssay AID1159580 (chemical genetic matrix, 2015)
Hit rate of the full screen: of about 5,500 compounds, about 2,000 (36%) were called active. About 18% were inconclusive and are not listed. Rule as the data show it: active = normalized growth mostly below about 0.91 (no sharp cut-off); inconclusive = no clear call, values can overlap the other calls; inactive = mostly above about 0.92. The list shows a part of the results.

Assay: chemical genetic growth profiling, strain panel (AID 1159580);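 also: tested at 20 µM; growth read once vehicle control cultures reached saturation at 30 °C; 1 = growth at the plate median or of vehicle wells; lower values mean less growth of the strain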
Settings: growth OD

Measured: normalized growth

CC(C)CCCC(C)C1CCC2C3CC[C@H]4CCCC[C@]4(C)C3CC[C@]12C (some centres not stated)
inactive: S. cerevisiae deletion strains, locus YJR075W, strain HOC1, hits give low values 0.965 | S. cerevisiae deletion strains, locus YKL009W, strain mrt4, hits give low values 1.01 | S. cerevisiae deletion strains, locus YKL068W, hits give low values 0.993 | S. cerevisiae deletion strains, locus YKL085W, strain MDH1 (second series), hits give low values 1.02 | S. cerevisiae deletion strains, locus YKL085W, strain MDH1, hits give low values 1.02 | S. cerevisiae deletion strains, locus YKL160W, strain elf1, hits give low values 0.998 | S. cerevisiae deletion strains, locus YKL190W, strain CNB1, hits give low values 0.98 | S. cerevisiae deletion strains, locus YKR001C, strain vps1, hits give low values 0.996 | S. cerevisiae deletion strains, locus YKR026C, strain gcn3, hits give low values 0.998 | S. cerevisiae deletion strains, locus YKR091W, strain srl3, hits give low values 1.02 | S. cerevisiae deletion strains, locus YLL001W, strain dnm1, hits give low values 1.02 | S. cerevisiae deletion strains, locus YLL026W, hits give low values 1.02 | S. cerevisiae deletion strains, locus YLL041C, strain sdh2, hits give low values 1.01 | S. cerevisiae deletion strains, locus YLR027C, strain aat2, hits give low values 1.01 | S. cerevisiae deletion strains, locus YLR039C, strain RIC1, hits give low values 0.951 | S. cerevisiae deletion strains, locus YLR058C, strain SHM2, hits give low values 0.967 | S. cerevisiae deletion strains, locus YLR102C, strain apc9, hits give low values 0.977 | S. cerevisiae deletion strains, locus YLR113W, strain HOG1, hits give low values 1.03 | S. cerevisiae deletion strains, locus YLR221C, strain rsa3, hits give low values 1.02 | S. cerevisiae deletion strains, locus YLR258W, strain gsy2, hits give low values 1.02 | S. cerevisiae deletion strains, locus YLR262C, strain YPT6 (second series), hits give low values 1.02 | S. cerevisiae deletion strains, locus YLR262C, strain YPT6, hits give low values 0.945 | S. cerevisiae deletion strains, locus YLR268W, strain sec22, hits give low values 0.966 | S. cerevisiae deletion strains, locus YLR320W, strain mms22, hits give low values 1.02 | S. cerevisiae deletion strains, locus YLR330W, strain CHS5, hits give low values 0.999 | S. cerevisiae deletion strains, locus YLR342W, strain FKS1 (second series), hits give low values 1.04 | S. cerevisiae deletion strains, locus YLR342W, strain FKS1, hits give low values 1.02 | S. cerevisiae deletion strains, locus YLR357W, strain rsc2, hits give low values 1.04 | S. cerevisiae deletion strains, locus YLR370C, strain arc18, hits give low values 1.02 | S. cerevisiae deletion strains, locus YLR371W, strain rom2, hits give low values 0.998 | S. cerevisiae deletion strains, locus YLR384C, strain iki3, hits give low values 1.02 | S. cerevisiae deletion strains, locus YLR418C, strain cdc73, hits give low values 0.952 | S. cerevisiae deletion strains, locus YML016C, strain PPZ1, hits give low values 0.986 | S. cerevisiae deletion strains, locus YML032C, strain rad52, hits give low values 1 | S. cerevisiae deletion strains, locus YML120C, strain ndi1, hits give low values 1.02 | S. cerevisiae deletion strains, locus YML124C, strain tub3, hits give low values 1 | S. cerevisiae deletion strains, locus YMR058W, strain fet3, hits give low values 1.01 | S. cerevisiae deletion strains, locus YMR078C, strain ctf18, hits give low values 0.99 | S. cerevisiae deletion strains, locus YMR125W, strain sto1, hits give low values 1.03 | S. cerevisiae deletion strains, locus YMR129W, hits give low values 1.02 | S. cerevisiae deletion strains, locus YMR205C, strain PFK2, hits give low values 1.04 | S. cerevisiae deletion strains, locus YMR223W, strain ubp8, hits give low values 1 | S. cerevisiae deletion strains, locus YMR231W, strain pep5, hits give low values 1.02 | S. cerevisiae deletion strains, locus YMR263W, strain SAP30, hits give low values 0.949 | S. cerevisiae deletion strains, locus YMR307W, strain GAS1, hits give low values 1.07 | S. cerevisiae deletion strains, locus YNL067W, strain RPL9B, hits give low values 0.953 | S. cerevisiae deletion strains, locus YNL071W, strain lat1, hits give low values 1.01 | S. cerevisiae deletion strains, locus YNL128W, strain TEP1, hits give low values 0.941 | S. cerevisiae deletion strains, locus YNL153C, strain GIM3, hits give low values 0.962 | S. cerevisiae deletion strains, locus YNL183C, strain NPR1, hits give low values 0.922 | S. cerevisiae deletion strains, locus YNL209W, strain ssb2, hits give low values 1.02 | S. cerevisiae deletion strains, locus YNL233W, strain BNI4, hits give low values 0.983 | S. cerevisiae deletion strains, locus YNL248C, strain rpa49, hits give low values 0.992 | S. cerevisiae deletion strains, locus YNL250W, strain rad50, hits give low values 0.986 | S. cerevisiae deletion strains, locus YNL271C, strain bni1, hits give low values 0.993 | S. cerevisiae deletion strains, locus YNL298W, strain CLA4, hits give low values 0.998 | S. cerevisiae deletion strains, locus YNL307C, strain MCK1, hits give low values 1.01 | S. cerevisiae deletion strains, locus YNL322C, strain KRE1 (second series), hits give low values 1.02 | S. cerevisiae deletion strains, locus YNL322C, strain KRE1, hits give low values 0.971 | S. cerevisiae deletion strains, locus YNR049C, strain mso1, hits give low values 1.02 | S. cerevisiae deletion strains, locus YNR052C, strain pop2, hits give low values 0.996 | S. cerevisiae deletion strains, locus YOL006C, strain TOP1, hits give low values 0.935 | S. cerevisiae deletion strains, locus YOL012C, strain htz1 1.86 | S. cerevisiae deletion strains, locus YOL147C, strain pex11, hits give low values 0.992 | S. cerevisiae deletion strains, locus YOR001W, strain rrp6, hits give low values 0.993 | S. cerevisiae deletion strains, locus YOR061W, strain CKA2, hits give low values 0.964 | S. cerevisiae deletion strains, locus YOR069W, strain VPS5, hits give low values 1.01 | S. cerevisiae deletion strains, locus YOR070C, strain gyp1, hits give low values 1.02 | S. cerevisiae deletion strains, locus YOR080W, strain dia2, hits give low values 1.02 | S. cerevisiae deletion strains, locus YOR083W, strain WHI5, hits give low values 0.991 | S. cerevisiae deletion strains, locus YOR106W, strain vam3, hits give low values 1.01 | S. cerevisiae deletion strains, locus YOR136W, strain idh2, hits give low values 1 | S. cerevisiae deletion strains, locus YOR144C, strain elg1, hits give low values 0.981 | S. cerevisiae deletion strains, locus YOR184W, strain ser1, hits give low values 1.01 | S. cerevisiae deletion strains, locus YOR231W, strain MKK1, hits give low values 0.992 | S. cerevisiae deletion strains, locus YOR265W, strain rbl2, hits give low values 1.02 | S. cerevisiae deletion strains, locus YOR270C, strain vph1, hits give low values 1.03 | S. cerevisiae deletion strains, locus YOR290C, strain snf2, hits give low values 0.984 | S. cerevisiae deletion strains, locus YOR316C, strain cot1, hits give low values 0.981 | S. cerevisiae deletion strains, locus YPL051W, strain arl3, hits give low values 0.997 | S. cerevisiae deletion strains, locus YPL055C, strain LGE1, hits give low values 0.934 | S. cerevisiae deletion strains, locus YPL078C, strain atp4, hits give low values 0.996 | S. cerevisiae deletion strains, locus YPL106C, strain sse1, hits give low values 1.05 | S. cerevisiae deletion strains, locus YPL240C, strain hsp82, hits give low values 1 | S. cerevisiae deletion strains, locus YPL241C, strain CIN2, hits give low values 0.993 | S. cerevisiae deletion strains, locus YPL256C, strain CLN2, hits give low values 0.978 | S. cerevisiae deletion strains, locus YPR119W, strain clb2, hits give low values 0.999 | S. cerevisiae deletion strains, locus YPR141C, strain kar3, hits give low values 0.966 | S. cerevisiae deletion strains, locus YPR163C, strain tif3, hits give low values 1 | S. cerevisiae deletion strains, locus YPR167C, strain met16, hits give low values 0.982 | S. cerevisiae deletion strains, strain wtn01, hits give low values 0.982 | S. cerevisiae strains, strain wild type, hits give low values 0.984
